Hit rate of the full screen: of about 2,200 compounds, about 480 (22%) were called active. These entries were drawn from the full list. Results with a measured potency or affinity are listed apart. Values without a mark were called inactive. No rule for the calls is given here.
Assay: S. Typhimurium GFP fluorescence modified counterscreen for PhoP regulon inhibitor project dose response (AID 1981);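 also: 0% = induced DMSO wells and 100% = uninduced wells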
Conditions: 4 h; series mostly up to 150 µM; inhibition: at the top concentration

Point of comparison: `Cc1ccc2nc(SCC(=O)NCc3ccco3)[nH]c2c1`, “inhibition” value -4.71%. Against it:
- O=C(Cc1cccs1)Nc1cccc(-c2nc3cc4ccccc4cc3[nH]2)c1 — higher, 24.7%
- COc1ccc(Cl)cc1-c1nc(SCC(N)=O)n[nH]1 — higher, -2.75%
- O=C(OCC#CCSc1nnc(-c2cccc3ccccc23)o1)c1ccco1 — lower, -8%
- COc1ccc(Nc2nc(-c3c[nH]c4ccccc34)cs2)cc1 — higher, 27.9%
- CCc1ccccc1NC(=O)c1nnn(CC(=O)Nc2cccc(C)c2C)c1N — lower, -15.5%
- CCc1ccc2[nH]c(=O)c(CN(Cc3ccccc3)C(=O)Nc3ccccc3OC)cc2c1 — lower, -15.6%
- COc1ccccc1N1CCN(C(=O)c2cccc3c(=O)c(C)c(-c4ccccc4)oc23)CC1 — lower, -17.4%
- COc1ccccc1NC(=S)NC(=O)C(C)(C)C — lower, -8.6%
- COC(=O)c1ccc(C)c(NC(=O)CN(c2cc(OC)ccc2OC)S(C)(=O)=O)c1 — higher, -2.55%
- N#CC1(C#N)COC23CCCCC2C1(C#N)C(=N)O3 (stereo not drawn) — higher, 1.01%
- COc1ccc(OC)c(-c2cc(C(=O)Nc3c(C)nn(Cc4ccccc4)c3C)no2)c1 — higher, 10.4%
- Cc1nc2ccccc2n1CC(=O)NCc1ccccc1 — lower, -9.25%
- CCN1CCN(C(=O)c2ccc3c(=O)n(Cc4ccccc4OC)c(=S)[nH]c3c2)CC1 — lower, -14.1%
- CC(C)Cc1nc2ccc(N)cc2[nH]1 — higher, -1.44%
- Cc1[nH]c2ccccc2c1C(=O)COC(=O)c1ccc([N+](=O)[O-])s1 — higher, 30.4%
- Cc1ccc(NC(=O)CSc2nnc(C3CCCCC3)n2N)cc1F — lower, -11.3%
- O=C(c1cccnc1Nc1ccc2c(c1)CCC2)N1CCOCC1 — lower, -48.3%
- O=C(Nc1cccn(Cc2c(Cl)cccc2Cl)c1=O)c1ccccc1Cl — lower, -11.1%
- CCCn1c(N)c(C(=O)COC(=O)c2c(C)noc2C)c(=O)n(C)c1=O — higher, 3.88%
- CCOC(=O)C1=CSC2=NS(=O)(=O)CCN12 — lower, -14.2%
- O=C(CCN1C(=O)COc2ccccc21)NCCN1CCOCC1 — lower, -33.9%
- C#CCn1c(=NC(=O)c2cc(Cl)sc2Cl)sc2cc(S(N)(=O)=O)ccc21 — higher, 7.48%
- CCN(CC)S(=O)(=O)c1ccc(C(=O)N2CCN=C2SCc2cccnc2)cc1 — higher, 9.39%
- Cc1ccc(Nc2cc(C)c3c(O)cccc3n2)cc1C — higher, 28.9%
- Cc1cc(O)ccc1Nc1nc2ccccc2nc1Nc1ccc(O)cc1C — higher, 23.1%
- Cc1cc(Nc2ccccc2)nc2cc(O)ccc12 — higher, 7.5%
- Cc1ccc(Nc2cc(C)c3ccc(O)cc3n2)cc1C — lower, -9.87%
- c1ccc(-n2cnc3cc(NCc4ccccn4)ccc32)cc1 — lower, -5.78%
- CCOC(=O)c1[nH]c2ccccc2c1NC(=O)C(C)(C)C — lower, -11%
- Cn1cc(C(CC(=O)O)C(=O)O)c2ccccc21 (stereo not drawn) — lower, -12.2%
- CCOc1ccc(-n2c(SCc3nc(-c4ccc(C)cc4)no3)nnc2-c2ccncc2)cc1 — lower, -16.5%
- c1cncc(-c2nc(N3CCOCC3)c3ccccc3n2)c1 — lower, -16.8%
- O=c1[nH]c2cc3c(cc2cc1CN(CCc1ccccc1)Cc1nnnn1CC1CCCO1)OCO3 (stereo not drawn) — lower, -25.9%
- CCn1c(=O)c(=O)[nH]c2cc(C(=O)NCC3CCCCC3)ccc21 — lower, -9%
- CCOC(=O)CNS(=O)(=O)c1c(C)noc1C — lower, -22.1%
- CC1=CC2=NC(=O)/C(=C\c3cc(C)n(-c4ccc(F)cc4)c3C)C(=N)N2O1 — higher, -3.44%
- Cc1ccc(C(=O)CSC2=C(C#N)C(c3ccco3)CC(=O)N2)c(C)c1 (stereo not drawn) — higher, 5.92%
- COCCNC(=S)N(Cc1cccnc1)Cc1ccc(OC)c(OC)c1 — higher, -2.44%
- COc1ccc(NC(=O)ON=C2c3ccccc3-c3ccccc32)cc1 — lower, -8.68%
- COC(=O)c1cc(C#N)c(Oc2ccccc2OC)nc1C — higher, -4.37%
- O=C(Cn1nc(C(F)(F)F)c2c1CCCCC2)N1CCOCC1 — higher, -3.81%
- Cc1ccc2occ(/C=N/O)c(=O)c2c1 — higher, 19.3%
- C#CCOc1ccc(/C=C2\SC(=S)N(Cc3cccnc3)C2=O)cc1 — higher, -3.35%
- c1ccc2oc(SCc3cn4ccccc4n3)nc2c1 — lower, -8.39%
- Cc1cc(NC(=O)c2ccco2)ccc1-n1cnnn1 — lower, -22.4%
- CCOc1ccccc1Nc1nc2ccccc2n2cnnc12 — higher, 1.65%
- CCn1c(=O)c2c(O)cc(=O)oc2c2ccccc21 — higher, 5.61%
- Cc1nc([N+](=O)[O-])c(Br)n1CC(=O)c1ccccc1 — higher, 23.7%
- C=CCNc1ncnc2ccc(Br)cc12 — lower, -12.8%
- O=c1c2c(-c3ccccc3)csc2nc2c3ccccc3c(NCCN3CCOCC3)nn12 — higher, 8.44%
- COc1ccc(NC(=O)CSc2nnc(-c3cccs3)n2Cc2ccco2)cc1OC — lower, -16.9%
- CCSc1nc(C2CC2)cc(-c2cccs2)c1C#N — higher, -1.65%
- c1ccc2cc(CSCc3nc4ccccc4[nH]3)ccc2c1 — higher, 13.8%
- Cc1ccc(NC(=O)COC(=O)C2(c3ccc(Cl)cc3)CCCC2)cc1 — lower, -16.8%
- O=C(CSc1nnc(-c2cccnc2)o1)OC1CCCCC1 — lower, -25.1%
- COc1cccc(NS(=O)(=O)c2c(C)cc(C)cc2C)c1 — higher, 7.36%
- c1ccc2c(C3=NNC(=NC4CC4)SC3)c[nH]c2c1 — lower, -24.9%
- COc1ccc(NC(=O)CSc2nc(C)cs2)cc1OC — lower, -5.4%
- c1ccn2c(CNc3ncnc4sccc34)nnc2c1 — lower, -17.6%
- CCCCOC(=O)CCNc1n[nH]c(=O)[nH]c1=O — higher, 0.14%
- O=C(Nc1ccc(NC(=O)C23CC4CC(CC(C4)C2)C3)cn1)c1ccco1 — lower, -13.3%
- COC(=O)CCC(=O)Nc1ccc(OC)cc1 — higher, 0.92%
- CC(=O)N/N=C/c1ccc(OCCOc2ccc(Br)cc2)cc1 — lower, -23.2%
- O=C1CCCc2c1cc(C(=O)NCc1ccco1)c(=O)n2-c1ccc(Cl)cc1 — higher, -3.88%
- COc1ccc(OC)c(C2=Nn3c(nnc3-c3cc(OC)c(OC)c(OC)c3)SC2)c1 — higher, -4.61%
- O=C(Cc1ccc(Cl)cc1)NNS(=O)(=O)c1ccc([N+](=O)[O-])cc1 — lower, -10.4%
- N[C@H](CSCc1ccccc1)C(=O)Nc1ccc([N+](=O)[O-])cc1 — higher, 5.75%
- Cc1ccc(CSCc2nc3ccccc3[nH]2)cc1 — higher, 8.08%
- CN1CCCC(OC(=O)CCCC(=O)OC2CCCN(C)C2)C1 (stereo not drawn) — higher, 2.83%
- O=C(c1ccc(Oc2ccccc2)cc1)c1nc2c(n1O)CCCC2 — higher, 23.6%
- CC1CC(C)CN(CCCSc2ccccc2)C1 (stereo not drawn) — lower, -12%
- CC(Nc1ccc(Br)cn1)c1cc(Cl)ccc1O (stereo not drawn) — higher, 15.7%
- O=C(CN1CCN(c2ccccn2)CC1)Nc1ccc(Oc2ccccc2)cc1 — higher, 0.24%
- Cc1nn2c(=O)cc(CSc3nc4ccccc4[nH]3)nc2s1 — higher, 5.25%
- CC(=Nc1c(C)n(C)n(-c2ccccc2)c1=O)c1c(O)n(Cc2ccccc2)c(=O)[nH]c1=O — higher, -0.46%
- Cc1cc2nn(-c3ccccc3)nc2cc1NC(=O)c1cccs1 — lower, -22.9%
- NNC(=O)CNC(c1ccccc1)c1cc(Br)ccc1NC(=O)c1ccc(Br)cc1 (stereo not drawn) — higher, 19%
- O=C(/C=C/c1ccco1)N/C(=C\c1ccccc1)C(=O)NCCc1nc2ccccc2[nH]1 — higher, -0.03%
- O=C(O)CCc1nn2c3ccccc3n(CCN3CCCCC3)c2nc1=O — higher, 4%
- O=C(NCc1cccs1)[C@@H]1CSC2c3ccccc3C(=O)N21 (stereo partly drawn) — higher, 2.31%
- CC(C(=O)NC1CCCc2ccccc21)N1CCN(Cc2ccc3c(c2)OCO3)CC1 (stereo not drawn) — higher, -1.02%
- Cc1ccc(NC2CC(=O)N(Cc3ccccc3)C2=O)cc1 (stereo not drawn) — lower, -19.2%
- NC(=O)C1(NC(=O)[C@@H]2CC3(CC(c4cccc(NC(=O)[C@@H]5CCC(=O)N5)c4)=NO3)CN2C(=O)Cc2ccc(Cl)cc2)CC1 (stereo partly drawn) — lower, -10.6%
- Cc1ccc(C=Nc2ccccc2C(N)=O)s1 — lower, -22%
- CC(=O)Nc1ccc(-c2nnc(SCc3c(C)cc(C)cc3C)n2C)cc1 — higher, 8.18%
- O=C(NCc1cccs1)c1cccc(Nc2nc3ccc(Br)cc3[nH]2)c1 — higher, 5.95%
- Nc1c(C(=O)NCCc2ccc(Cl)cc2)sc2ccc(S(=O)(=O)N3CCCCC3)cc12 — higher, 2%
- CCCCCCCCNc1ncnc2ccccc12 — higher, 21.5%
- Clc1ccc(OCCn2ccnc2)c(Br)c1 — higher, 4.2%
- Cc1ccc(N2C(=O)CC(Nc3ccccc3)C2=O)cc1 (stereo not drawn) — lower, -5.83%
- COC(=O)c1sccc1N/N=C(\C)c1ccc(F)c(Cl)c1 — higher, 4.52%
- CCN(CC(=O)N1CCN(Cc2ccccc2)CC1)S(=O)(=O)c1ccc(F)cc1 — lower, -7.07%
- O=C(Nn1c(O)c(C=C2N=c3ccccc3=N2)sc1=S)c1ccc(Cl)cc1 — lower, -10.5%
- C=CCn1c(SCC(=O)Nc2nnc(CC)s2)nnc1-c1cccnc1 — lower, -22.6%
- CN(c1ccccc1)S(=O)(=O)c1ccc(C(=O)Nc2nnc(-c3ccc(F)cc3)o2)cc1 — lower, -10.1%
- Cc1ccc(C)c(NC(=O)C(Sc2nnc(-c3cccs3)o2)c2ccccc2)c1 (stereo not drawn) — higher, 3.64%
- Cc1cc(-c2c(C)n([O-])c(C)c(C)[n+]2=O)ccc1F — lower, -12.9%
- COc1cc(C(=O)NC(=S)Nc2ccc3oc(=O)ccc3c2)cc(OC)c1OC — lower, -16.2%
- CC1(C)CC(=O)C2=C(C1)OC1=C(C(=O)CC(C)(C)C1)C2c1ccc(O)cc1O — higher, 17.2%
- Cc1cc(Nc2ccccc2F)n2ncnc2n1 — higher, -1.64%
- C/C(=N\N=C(/N)SC1CC(=O)N(c2cccc(Cl)c2)C1=O)c1cccs1 (stereo not drawn) — higher, 6.99%
- CCCCCCNCc1cccc(Br)c1 — lower, -5.86%
- Cc1ccccc1NC(=O)Nc1cccs1 — higher, 0.01%
- O=C(c1cc(-c2cccs2)nc2ccccc12)N1CCN(c2ccccc2O)CC1 — higher, 39.2%
- CCC1=NNc2cccc3c(OC)ccc1c23 — lower, -16.9%
- O=C1Nc2ccccc2C12OCC1(CO2)COC2(OC1)C(=O)Nc1ccccc12 (stereo not drawn) — higher, 35%
- Cc1ccc(C(C)C)c(OCC(=O)N2CCN(Cc3nc4cc([N+](=O)[O-])ccc4n3C)CC2)c1 — higher, 1.95%
- Cc1cc(C)cc(-n2nc(C)cc2N)c1 — lower, -5.73%
- CCCN1C(=O)SC(CC(=O)Nc2ccc(Br)cc2)C1=O (stereo not drawn) — higher, 4.65%
- Cn1c(NCc2cccs2)nc2ccccc21 — lower, -15.4%
- CC(C)[C@@H]1CC[C@@H](C)C[C@H]1OC(=O)C[n+]1cc(-c2ccc(Cl)cc2)n2c1CCCCC2 — higher, 7.76%
- CC1CCC(C(C)C)C(OC(=O)Cn2c(-c3ccc(Cl)cc3)[n+](C)c3ccccc32)C1 (stereo not drawn) — higher, 24.2%
